Reference: PubChem BioAssay
Activity calls are given as the source filed them.

Tests used:
[1] = test system: XIP peptide (Xip251-270) binding; assay: small-molecule binders of XIP peptide, primary screen, biochemical, small-molecule microarray, fluorescence 635/667 nm, 0.1 µg/mL protein (AID 1182); settings: fluorescent protein binding, 635 nm, higher = more signal, called active from +8 up or from −8 down
[2] = test system: XIP peptide (Xip251-270); assay: small-molecule binders of XIP peptide, primary screen, biochemical, small-molecule microarray, fluorescence 635/667 nm, 0.5 µg/mL protein (AID 1183); settings: small-molecule microarray binding, fluorescence 635 nm; higher = more signal
[3] = Plasmodium falciparum growth inhibition, primary screen, strain 3D7, DAPI fluorescence, 100 nL (AID 1184);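 further: parasites grown inside human red blood cells in medium with human serum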; settings: P. falciparum 3D7 growth, 3 d, higher = more signal
[4] = target: Homeobox protein Hox-A13 (Mus musculus) (UniProt Q62424); assay: inhibitors of HoxA13-DNA binding, primary screen, biochemical, fluorescence polarization, labeled oligonucleotide (AID 1185); settings: 15 min, higher = more signal, called active from +8 up or from −8 down
Homeobox protein Hox-A13 (Mus musculus), sequence (Q62424 whole entry, looked up): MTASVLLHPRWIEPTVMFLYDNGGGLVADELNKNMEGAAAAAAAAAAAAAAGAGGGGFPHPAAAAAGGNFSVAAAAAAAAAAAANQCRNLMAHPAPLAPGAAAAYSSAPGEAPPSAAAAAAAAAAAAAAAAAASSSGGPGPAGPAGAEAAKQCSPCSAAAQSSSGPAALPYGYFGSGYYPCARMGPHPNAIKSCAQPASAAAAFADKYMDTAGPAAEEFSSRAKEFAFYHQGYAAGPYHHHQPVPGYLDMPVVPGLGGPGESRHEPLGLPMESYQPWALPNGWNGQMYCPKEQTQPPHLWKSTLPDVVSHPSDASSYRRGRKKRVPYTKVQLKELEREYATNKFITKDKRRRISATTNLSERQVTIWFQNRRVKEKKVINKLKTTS

Structure (SMILES)	composite z-score [1]	composite z-score [2]	z-score [3]	z-score [4]
CON=C(C)CCC(=O)OC[C@H]1O[C@H](c2ccccc2)C=C[C@@H]1Oc1ccc(OC)cc1	0.103 (inactive)	0.19	-0.442	-4.5 (inactive)
Cc1ccc(S(=O)(=O)N[C@H]2COC(=O)CC=C[C@H](C)[C@@H](NS(=O)(=O)c3ccc(C)cc3)COC(=O)CC=C[C@@H]2C)cc1	0.127 (inactive)	-0.019	-0.304	-0.449 (inactive)
C#CCCCON=C1C[C@@H](O)[C@@H](O)[C@@H]2[C@@H]3C(=O)N(c4cccc(Oc5ccccc5)c4)C(=O)[C@@H]3CC[C@H]12	0.332 (inactive)	0.507	0.63	0.303 (inactive)
CCOC(=O)[C@H](Cc1ccccc1)NC(=O)OC1CC(CCC2CC(CC)=NO2)OC2(CCCC(COC(=O)NCCC(C)C)O2)C1 (stereo not given in full)	0.654 (inactive)	0.527	-1.04	-5.07 (inactive)
CCOC(=O)NN=C1C[C@@H](O)[C@@H](O)[C@@H]2[C@@H]3C(=O)N([C@@H](C)c4ccccc4)C(=O)[C@@H]3CC[C@H]12	0.0004 (inactive)	-0.0286	-0.125	-1.52 (inactive)
COc1ccc(O[C@H]2C=C[C@@H](c3ccccc3)O[C@@H]2CON=C2[C@H]3CCn4c(=O)n(-c5ccccc5)c(=O)n4[C@H]3[C@H](O)[C@@H]3O[C@H]23)cc1	-0.454 (inactive)	0.742	-0.725	-4.59 (inactive)
CCOC(=O)[C@H](CC(C)C)NC(=O)CCC1CC(OC(=O)NCCc2ccc(F)cc2)CC2(CCCC(COC(=O)NCCC(C)C)O2)O1 (stereo not given in full)	-0.0575 (inactive)	-0.228	-0.329	-2.83 (inactive)
O=C1C=C[C@@H](O)[C@@H]2[C@@H]3C(=O)N(C[C@@H]4CCCO4)C(=O)[C@@H]3CC[C@@H]12	0.179 (inactive)	0.119	0.0136	0.112 (inactive)
O=C1[C@H]2[C@H]3[C@H](O)[C@H](O)CC(=NO[C@@H]4O[C@H](CO)[C@@H](O)[C@H](O)[C@H]4O)[C@H]3CC[C@H]2C(=O)N1c1cccc(Oc2ccccc2)c1	-0.373 (inactive)	0.538	-0.418	-1.68 (inactive)
COC(=O)[C@H]1O[C@@H](c2c(OC)c(OC)c(C)c(OC)c2OC)[C@H](C)[C@@H](O)[C@H]1C	0.498 (inactive)	0.486	0.0136	0.6 (inactive)
COC(=O)CC=C[C@@H](C)[C@@H](C=NOC[C@@H](O)[C@H]1O[C@@H]2OC(C)(C)O[C@@H]2[C@H]1O)NS(=O)(=O)c1ccc(C)cc1	0.0133 (inactive)	-0.0003	1.4	0.413 (inactive)
CO[C@H]1COC(=O)CCC[C@@H](C)[C@H](OC)COC(=O)[C@@H](C)NC(=O)CC=C[C@@H]1C	-0.157 (inactive)	-0.0673	-1.29	-1.94 (inactive)
COC(=O)CC=C[C@@H](C)[C@@H](C=NO[C@H](C)c1cn([C@@H]2COC[C@H]2O)nn1)NS(=O)(=O)c1ccc(C)cc1	-0.362 (inactive)	0.486	0.781	-1.63 (inactive)
CC(=O)OC[C@H]1O[C@H](C#Cc2ccccc2)C=C[C@@H]1OC(C)=O	-0.794 (inactive)	0.823	0.0037	-3 (inactive)
CCOC(=O)[C@H](CC(C)C)NC(=O)CCC1CC(OC(=O)NCCc2ccc(F)cc2)CC2(CCCC(COC(=O)NCCOc3ccccc3)O2)O1 (stereo not given in full)	0.679 (inactive)	0.31	-2.02	-6.97 (inactive)
COC(=O)CC=C[C@@H](C)[C@@H](C=NOCC[C@@H]1C=C[C@H](OC(C)=O)[C@@H](COC(C)=O)O1)NS(=O)(=O)c1ccc(C)cc1	0.412 (inactive)	0.303	0.0783	-5.32 (inactive)
CC(=O)OC[C@H]1O[C@H](CC=NO[C@H](C)c2cn([C@H](CO)Cc3ccccc3)nn2)C=C[C@@H]1OC(C)=O	0.364 (inactive)	0.289	0.242	-1.83 (inactive)
CO[C@H]1COC(=O)CC=C[C@H](C)[C@@H](OC)COC(=O)[C@@H](C)NC(=O)CC=C[C@@H]1C	-0.303 (inactive)	0.54	-0.297	-1.25 (inactive)
COC(=O)[C@@H]1CC[C@H](C)[C@@H](c2ccc(C)cc2)N1C(=O)c1ccc(C=NOCC[C@@H]2C=C[C@H](OC(C)=O)[C@@H](COC(C)=O)O2)cc1	-0.425 (inactive)	0.484	-0.316	-5.26 (inactive)
COC(=O)CC=C[C@@H](C)[C@@H](C=NOC[C@H]1O[C@H](c2ccccc2)C=C[C@@H]1Oc1ccc(OC)cc1)NS(=O)(=O)c1ccc(C)cc1	-0.0195 (inactive)	-0.827	-0.683	-2.52 (inactive)
CCOC(=O)[C@H](CC(C)C)NC(=O)CCC1CC(OC(=O)NCc2cccc3ccccc23)CC2(CCCC(COC(=O)NCC3CCCCC3)O2)O1 (stereo not given in full)	-0.145 (inactive)	0.539	-2.01	-4.22 (inactive)
CO[C@@H]1COC(=O)[C@H](CCSC)NC(=O)CC=C[C@@H](C)COC(=O)CCC[C@H]1C	1.2 (inactive)	0.929	-0.766	-2.31 (inactive)
CO[C@@H]1C=CCC(=O)N[C@@H](C)C(=O)OC[C@@H](OC)[C@H](C)CCCC(=O)OC[C@H]1C	-0.203 (inactive)	0.111	0.0984	-0.313 (inactive)
COc1cccc([C@H]2Oc3ccc(OC)cc3C(=NO[C@@H](C)c3cn([C@H](CO)Cc4ccccc4)nn3)[C@@H]2O)c1	0.213 (inactive)	0.502	-0.868	-6.48 (inactive)
COC(=O)C1=C(C)N(Cc2ccccc2)[C@]23O[C@](C(=O)OC)(C(=O)N2[C@@H]1c1ccccc1)C(C(=O)OC)=C3C(=O)OC	1.49 (inactive)	0.435	-1.08	-3.67 (inactive)
CON=C[C@@H](C)[C@H](OCc1ccccc1)C(C)C	-0.372 (inactive)	-0.647	-1.11	3.84 (inactive)
CCOC(=O)[C@H](Cc1ccccc1)NC(=O)CCC1CC(OC(=O)NCCc2ccc(F)cc2)CC2(CCCC(COC(=O)NCCOC)O2)O1 (stereo not given in full)	1.99 (inactive)	0.0681	-0.218	-6.28 (inactive)
C[C@H]1COC(=O)[C@@H]2CCCN2C(=O)[C@@H](C)COC(=O)[C@H](Cc2ccccc2)NC1=O	-0.102 (inactive)	0.435	-0.735	0.163 (inactive)
C[C@@H](ON=C1[C@H]2CCn3c(=O)n(-c4ccccc4)c(=O)n3[C@H]2[C@H](O)[C@@H]2O[C@H]12)c1cn([C@@H]2COC[C@H]2O)nn1	-0.24 (inactive)	0.324	0.0979	-2.77 (inactive)
CCOC(=O)NN=C1C[C@@H](O)[C@@H](O)[C@@H]2[C@@H]3C(=O)N(c4ccc(F)cc4F)C(=O)[C@@H]3CC[C@@H]12	0.015 (inactive)	-0.0246	-0.404	-1.23 (inactive)
